The campaign covered roughly 340,000 compounds. About 8,500 (2.5%) were called active. The sample holds actives, similar compounds and a random draw of the others, so the mix is not that of the screen.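 The calls were made as follows: active = melting temperature shift of at least 10% of the positive control shift, at one fixed dose; inactive = the rest.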
system: Glutamate receptor ionotropic, NMDA 3A (GRIN3A) ligand-binding domain; experiment: NR3A LBD thermal stabilization by compounds – biophysical, differential scanning fluorimetry, uHTS, primary screen (AID 1259313); details: at 25 µM, hits give high values, 0% = protein alone, 100% = glycine-bound protein

SMILES	Tm shift relative to glycine control
CSCCC(NS(=O)(=O)c1ccc(C)cc1)C(=O)N(C)CC(=O)Nc1ccccc1Br (stereo not given)	0.34% (inactive)
CCOC(=O)C1Nc2ccc(C(F)(F)F)cc2C2C=CCC12 (stereo not given)	52.4% (active)
O=C(C[n+]1ccc2c(c1)nnn2-c1ccccc1)c1ccc(Cl)cc1	-2.3% (inactive)
CC(C(=O)c1ccc(-c2ccccc2)cc1)[n+]1cccc(Br)c1 (stereo not given)	-2.4% (inactive)
O=C(COC(=O)c1ccccc1)Nc1ccccc1Sc1ccccc1	5.64% (inactive)
Cc1cc(C)c2cc(CN(Cc3cccs3)Cc3nnnn3CC3CCCO3)c(=O)[nH]c2c1 (stereo not given)	-5.51% (inactive)
CC(C)(Oc1ccc(C2CC2(Cl)Cl)cc1)C(=O)O (stereo not given)	-0.77% (inactive)
Cc1ccc(-n2nc3cc(C)c(NC(=O)c4cccnc4)cc3n2)cc1	-2.09% (inactive)
O=C(Nc1ccccc1F)c1cc(S(=O)(=O)N2CCCCC2)cs1	-1.16% (inactive)
COc1cc(/C=C2\SC(=O)NC2=O)ccc1OCc1ccc(Cl)nc1	25.9% (active)
CCOC(=O)Cc1csc(NC(=O)COc2ccc3c(C)cc(=O)oc3c2)n1	-1.92% (inactive)
Cc1ccc(SCc2c(C(=O)N/N=C/c3cccnc3)nnn2-c2nonc2N)cc1	30.3% (active)
Cc1noc(C)c1CSCC(=O)Nc1nc2ccc(Oc3ccccc3)cc2s1	0.97% (inactive)
COc1cccc(/C=N/Nc2ccc(S(=O)(=O)Nc3ccccc3C(=O)O)cc2[N+](=O)[O-])c1O	22.4% (active)
Cc1nn(-c2ccccc2)c(Cl)c1/C=C/C(=O)c1ccc(O)cc1	15.2% (active)
Cc1cc(NC(=O)c2ccco2)c(=O)n(Cc2c(F)cccc2Cl)c1	-1.84% (inactive)
O=C(COC(=O)c1cc(-c2cccs2)nn1-c1ccccc1)Nc1cc([N+](=O)[O-])ccc1Cl	-1.02% (inactive)
Clc1ccc2nc(CSc3ccccc3)cn2c1	0.36% (inactive)
CCN(CC(=O)Nc1ccc(S(=O)(=O)N2CCCC2)cc1)CC(=O)Nc1cccc(OC)c1	0.48% (inactive)
Cc1ccc(NC(=O)CSc2nn3c(=O)c(C)nnc3s2)cc1Cl	-1.28% (inactive)
Cc1ccc(N/C(N)=N/c2nc(C(F)(F)F)cc(C(F)(F)F)n2)cc1	-6.73% (inactive)
COc1cc(OC)cc(C(=O)Nc2ccc(-c3nc4ccccc4o3)c(O)c2)c1	35.4% (active)
O=C(CN1CCOCC1)Nc1c2c(nc3c1CCC3)CCC2	10.2% (active)

SMILES	Tm shift relative to glycine control
CCOc1ccccc1NC(=O)Cn1nnc(C(=O)NCc2cccs2)c1N	-0.84% (inactive)
COCCCNC(=S)N(Cc1ccccc1)Cc1ccc(F)cc1	0.84% (inactive)
O=C(NCc1cccs1)c1ccc(CS(=O)Cc2ccccc2Cl)o1 (stereo not given)	0.47% (inactive)
Cc1ccc(C)c(NC(=O)COC(=O)c2nn(C)c(=O)c3ccccc23)c1	0.34% (inactive)
COc1ccc(CCNC(=O)c2ccc(NC(=O)CC3SC(N4CCCCC4)=NC3=O)cc2)cc1OC (stereo not given)	0.17% (inactive)
Cc1cccc(OCCC(=O)OCc2csc(CC(=O)Nc3ccccc3C)n2)c1	-1.22% (inactive)
O=C(C(=O)N1CCc2ccccc2C1)c1c[nH]c2ccccc12	1.51% (inactive)
Cc1cccc(NC(=O)CCN2CC(C)CC(C)C2)c1 (stereo not given)	-0.71% (inactive)
CSc1ccccc1NC(=O)CN(C)CC(=O)Nc1ccc(Cl)cc1[N+](=O)[O-]	2.47% (inactive)
COc1ccccc1-n1cnc2cc(NS(=O)(=O)c3ccccc3)ccc21	0.96% (inactive)
COc1cc2c(-c3ccc4c(c3)OCO4)c(-c3ccsc3)oc(=O)c2cc1OC	12.9% (active)
C/C(Cc1ccccc1)=N\NC(=O)CNC(=O)c1ccccc1Cl	0% (inactive)
O=C(Nc1c(Br)cc2c(c1Br)Cc1ccccc1-2)C(F)(F)F	11.5% (active)
CC(NC(=O)c1ccccc1)C(=O)OCC(=O)Nc1cccc(S(=O)(=O)N2CCCC2)c1 (stereo not given)	-1.26% (inactive)
CCc1cc(C(=O)c2ccc(OC)cc2)c(NC(=O)CN2CCN(C)CC2)s1	-0.69% (inactive)
COc1cc(OC)cc(-c2cc3ccc(F)cc3cn2)c1	1.79% (inactive)
O=C(Nc1sc2c(c1C(=O)O)CCC2)c1ccccc1F	1.58% (inactive)
COc1cccc(NC(=O)COC(=O)/C=C/c2ccco2)c1	-0.92% (inactive)
CCOc1ccc(CCNC(=O)COC(=O)C2CCN(c3ccc(C(F)(F)F)cn3)CC2)cc1OCC	-4.5% (inactive)
Cc1ccn2cc(-c3nonc3C)cc2c1	-33.8% (inactive)
Cc1cc2c(cc1C)[n+](C)cn2CC(O)COCC1CC=CCC1 (stereo not given)	11.6% (active)
C[C@H](OC(=O)n1ccnc1)[C@@H]1O[C@@]2(C)CCC[C@@H]1O2	-0.49% (inactive)
N#CCC(=O)N/N=C/c1cn(Cc2ccc3ccccc3c2)c2ccccc12	8.21% (inactive)

SMILES	Tm shift relative to glycine control
O=C1NC(c2ccccc2)Cc2ccncc21 (stereo not given)	0.42% (inactive)
O=C(/C=C/c1ccco1)Nc1cccc(-c2nc3ccccc3[nH]2)c1	22.5% (active)
COc1ccc(N2CCN(C(=O)CNC(=O)c3ccc(C(C)(C)C)cc3)CC2)cc1	3.46% (inactive)
COc1ccc(N2C(=O)C3C(C2=O)C(C(=O)c2ccccc2)N2CCCC32)cc1 (stereo not given)	-1.47% (inactive)
CCC/C(O)=C1\C(=O)CC(C)(C)CC1=Nc1ccccc1OC	-0.4% (inactive)
Cc1ccc(C)c(NC(=O)C(OC(=O)c2ccc(C)s2)c2ccccc2)c1 (stereo not given)	-6.89% (inactive)
CCCOc1ccc(Cl)cc1Nc1nc(NCCO)nc(N2CCCC2)n1	1.78% (inactive)
O=C(O)c1cccc(S(=O)(=O)N2CC=C(c3ccccc3)CC2)c1	1.73% (inactive)
COCc1c(C(=O)N/N=C\c2cccnc2)nnn1-c1nonc1N	-1.82% (inactive)
Cc1nc2cc(NC(=O)Nc3cccc(F)c3)ccc2n1C	-0.72% (inactive)
Nc1nonc1-n1nnc(C(=O)N/N=C/c2cc(Br)ccc2O)c1CSC1=NCCS1	11.5% (active)
Cc1ccc2nc(C)c3c(c2c1)N(c1ccccc1)CC3	-1.71% (inactive)
COc1cc(/C(=C/c2ccccc2)c2ccccc2)c2c(c1)oc1ccccc12	3.2% (inactive)
CC(c1ccccn1)N(CCN(C)C)C(=S)Nc1ccccc1F (stereo not given)	0% (inactive)
C/C(=N/NC(=O)CCc1ccccc1)c1ccco1	13.4% (active)
O=C(Nc1ccc(Br)cc1)c1cccc(NC(=O)C2C3CC4OC(=O)C2C4C3)c1 (stereo not given)	-8.89% (inactive)
CCOC(=O)N/N=C/c1cn(Cc2ccccc2Cl)c2ccccc12	-13.8% (inactive)
Cc1cc(NC(C)C)n2c(nc3ccccc32)c1C#N	0.92% (inactive)
Cc1ccc(-c2cc(C(=O)NN)n[nH]2)o1	-1.08% (inactive)
O=C1N=C(N2CCc3ccccc3C2)S/C1=C\c1ccc(O)cc1	-10.4% (inactive)
O=C(c1ccncc1)N1CCN(S(=O)(=O)c2cccc([N+](=O)[O-])c2)CC1	2.5% (inactive)
CCNC(=O)CCc1nc(-c2ccc(C(C)(C)C)cc2)no1	2.39% (inactive)
CN1CCN(C(=O)c2ccc(NS(=O)(=O)c3ccccc3)cc2)CC1	-0.09% (inactive)

SMILES	Tm shift relative to glycine control
Cc1cc2nc(-c3ccc(NC(=O)c4cccnc4)cc3)oc2cc1C	24.6% (active)
CCOc1cc(/C=C/C(=O)OCC(=O)NCCN2C(=O)CSC2=O)ccc1OCC(C)C	0.08% (inactive)
NC(=O)Cn1cc(/C=N\NS(=O)(=O)c2ccccc2)c2ccccc21	-34.7% (inactive)
O=C(NCCc1ccccc1Cl)C1CCC(=O)N(CCCc2ccccc2)C1 (stereo not given)	3.05% (inactive)
CC1(C)O[C@@H]2CC3C4C[C@H](F)C5=CC(=O)C=CC5(C)C4C(O)CC3(C)[C@]2(C(=O)CO)O1 (stereo not given in full)	-0.79% (inactive)
Cc1ccc(-c2c3c(=O)n(C)c(=O)n(C)c3cn2-c2ccccc2O)cc1	22.9% (active)
COC(=O)c1cc(NC(=O)c2cc(C(C)(C)C)nn2Cc2cccc(C)c2)ccc1N1CCOCC1	-0.21% (inactive)
O=C(NN1CCOCC1)c1cccc(F)c1	-0.08% (inactive)
CN(C)S(=O)(=O)N1CCC(Oc2cccc(C(=O)NCCCC3CCCC3)c2)CC1	0.18% (inactive)
Cc1cccc(NC(=O)Cn2c(=O)n(Cc3ccccc3)c(=O)c3c(C)c(C)sc32)c1	8.62% (inactive)
O=C(O)C1CCN1C1CCCCC1 (stereo not given)	-1.21% (inactive)
O=C(CSc1nnc(-c2ccncc2)o1)NCc1ccc(Cl)cc1	1.65% (inactive)
Cc1cc(=O)oc2cc(OCC(=O)Nc3nnc(C4CC4)s3)ccc12	-0.86% (inactive)
CC1Cc2ccccc2N1CC(=O)Nc1ccc(S(N)(=O)=O)cc1 (stereo not given)	6.2% (inactive)
CCOc1cnc(-c2c(-c3ccccc3Cl)noc2C)o1	-1.94% (inactive)
Fc1ccc(OCc2nn3c(Cn4nnc5ccccc54)nnc3s2)cc1	2.39% (inactive)
Cc1ccc(CSc2nc3[nH]ncc3c(=O)[nH]2)cc1	-1.69% (inactive)
CCOC(=O)c1sc(-c2cccc([N+](=O)[O-])c2)cc1N	20.4% (active)
CCOc1ccccc1-c1cc(C(=O)N2CCOCC2)c2ccccc2n1	12.6% (active)
CNC(=S)N/N=C/c1ccc(N2CCOCC2)s1	-0.99% (inactive)
Nc1nonc1-n1nnc(C(=O)N/N=C/C2CCCCC2)c1-c1ccccc1	0.68% (inactive)

From PubChem BioAssay AID1259313 (Sanford-Burnham Center for Chemical Genomics, 2017)
